# Measured values: PubChem BioAssay (NCI)
# About 83,000 compounds went through this panel and 20% of them were active in at least one assay; those are over-represented in the sample as a whole.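 For each line, cells grew in 96-well plates with the test compound present at a single concentration for 48 hours.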 A number with no mark means an inactive call. Calls of active or inactive are those of the source. Rule for the calls: active = growth percent below 10; inactive = the rest.
# Columns and labels:
# Experiment in all cases: NCI-60 one-dose screen, 48 h (100 = growth as untreated, 0 = no growth, -100 = all killed)
# Conditions in all cases: 10 µM unless noted
# T-47D breast = test system: T-47D breast
# BT-549 breast = test system: BT-549 breast
# MDA-MB-435 melanoma = test system: MDA-MB-435 melanoma
# SW-620 colon = test system: SW-620 colon
# MCF7 breast = test system: MCF7 breast
# HCT-116 colon = test system: HCT-116 colon
# HCC-2998 colon = test system: HCC-2998 colon
# KM12 colon = test system: KM12 colon
SMILES,growth (T-47D breast),growth (BT-549 breast),growth (MDA-MB-435 melanoma),growth (SW-620 colon),growth (MCF7 breast),growth (HCT-116 colon),growth (HCC-2998 colon),growth (KM12 colon)
CCCCCCCCCCCCCCCCCCOc1ccccc1CC(=O)OCC[N+]1(C)CCOCC1,84.9%,82.9%,82.4%,77.1%,79.8%,65.6%,71.8%,65.8%
Cc1ccc2[nH]c(=O)c3c(c2c1)OC(N)=C(C#N)C31C(=O)c2cccc3cccc1c23 (configuration not stated),85.8%,102%,97.6%,101%,88.2%,101%,106%,94.4%
CCN(CCO)CC(C)Nc1ccc([N+](=O)[O-])c2sc3ccccc3c(=O)c12 (configuration not stated),39.9%,58.9%,23.5%,18.6%,13.1%,11.8%,38.6%,37.9%
O=C1/C(=C/c2cccc([N+](=O)[O-])c2)COc2ccc(O)cc21,46.2%,63.3%,12.4%,-47.3% (active),-26.2% (active),-44.6% (active),58.7%,15.5%
COc1cc(OC)cc(C2C(C#N)=C(N)Oc3c2ccc2ccc(O)cc32)c1 (configuration not stated),58.4%,26.2%,4.98% (active),26.1%,7.95% (active),4.25% (active),7.75% (active),5.84% (active)
COc1ccc2nc(SCC(=O)Nc3ccccc3C)[nH]c2c1,84.2%,97.6%,97%,99.4%,90.7%,98.9%,106%,101%
CN1CCCc2cc(/C=C3/SC(=S)N(CCc4ccc(O)cc4)C3=O)ccc21,84%,84.9%,17.5%,85%,72.2%,89.3%,106%,48.7%
Cc1ccc2[nH]c(-c3ccc(S(C)(=O)=O)cc3)c(/C=N/N=C(N)N)c2c1,67.8%,76.9%,-21.9% (active),36.4%,64.6%,24.4%,74%,46.1%
C=C1C(=O)O[C@H]2[C@H]1CC/C(COC(=O)NCc1ccc(Cn3c(=O)sn(-c4ccc(OC)cc4)c3=O)cc1)=C\CC[C@@]1(C)O[C@@H]21,18.5%,73.1%,67.1%,-59.8% (active),20.3%,5.31% (active),97.5%,95.3%
Cc1ncc(C(=O)Nc2ccc(CN3CCN(C)CC3)c(C(F)(F)F)c2)cc1C#Cc1cnc(N)c2cnccc12,8.63% (active),14.6%,6.4% (active),-55.3% (active),-73.7% (active),-86.1% (active),-1.5% (active),9.54% (active)
C=C1C(=O)O[C@H]2[C@H]1CC/C(Cn1cc(-c3cc(C(F)(F)F)cc(C(F)(F)F)c3)nn1)=C\CC[C@@]1(C)O[C@@H]21,-60.6% (active),-78% (active),-81.7% (active),-35.8% (active),-67.6% (active),-87.2% (active),-87.4% (active),-77.1% (active)
CC1(C)C2CC=C(/C=N/NC(=O)C3CCC(=O)N3)C1C2 (configuration not stated),107%,105%,106%,104%,99.1%,108%,119%,106%
COc1ccc(C2C(C#N)=C(N)Oc3c2sc2c(Br)cccc32)cc1 (configuration not stated),27.2%,34.4%,-18.1% (active),32%,13.1%,22.4%,56.8%,27.5%
O=C(Cn1nnc2ccccc21)N/N=C/c1ccccc1F,92%,101%,102%,96.7%,89.9%,101%,115%,91.9%
Cc1ccc(-c2nc(C#N)c(S(=O)(=O)NCCO)o2)cc1,43.1%,64.7%,68.5%,33.8%,37.9%,51.6%,98.1%,88%
Cc1cc(C)c(-c2c(O)c(Br)c(-c3c(C)cc(C)c(Br)c3C)c(O)c2Br)c(C)c1Br,-19.4% (active),22.2%,13.1%,3.38% (active),6.48% (active),9.25% (active),37.3%,12.2%
CCN1CCN(CC(=O)Nc2nc3ccc(NCc4ccc(Br)cc4)cc3s2)CC1,48.1%,85.7%,-6.35% (active),5.94% (active),10.3%,17.8%,62.6%,52.8%
O=C(CCCCCCCCC(=O)N/N=C\c1cc(Cl)ccc1O)N/N=C\c1cc(Cl)ccc1O,28.2%,38.5%,38.1%,46.5%,20%,22.7%,39%,24.2%
O=C(Cn1cc(CN2C(=O)c3ccccc3S2(=O)=O)nn1)Nc1cccc(Cl)c1,97%,133%,100%,102%,92.5%,98.8%,93.5%,104%
Cn1c(O)c(C(/C=C/c2ccccc2)=Nc2ccccc2N)c(=O)n(C)c1=O,85.5%,121%,95.5%,106%,99%,56.7%,90%,107%
N=C(N)SCc1cccc2c(CSC(=N)N)cccc12,96.2%,107%,107%,103%,98.2%,101%,104%,94.5%
Cc1nc2ccccc2c(/C=C/c2ccc(C(F)(F)F)cc2)c1C(=O)/C=C/c1ccccc1,-18.6% (active),-0.148% (active),-39.2% (active),-40.8% (active),4.74% (active),-74.9% (active),-74.7% (active),4.07% (active)
O=C1Nc2ccccc2C2c3cccn3-c3ccccc3N12 (configuration not stated),76%,82.7%,7.5% (active),49.6%,60.1%,78.2%,77.2%,62.3%
C=C1C(=O)O[C@H]2[C@H]1CC/C(COC(=O)/C=C\C(=O)NCc1ccc(Cn3c(=O)sn(-c4ccccc4)c3=O)cc1)=C\CC[C@@]1(C)O[C@@H]21,67.9%,93.5%,67.7%,19.9%,53.7%,33.6%,105%,106%
CCN(CC)c1ccc(/C=C\c2cc(C)c3cc(C)ccc3n2)cc1,-22.3% (active),-11.5% (active),3.36% (active),23.1%,19.9%,6.6% (active),13.6%,27.1%
CCCCCSB(SCCCCC)c1ccccc1,94.3%,105%,103%,100%,104%,106%,88.7%,107%
CN1CCN(Cc2ccc(NC(=O)c3cncc(C#Cc4cnn5ccccc45)c3)cc2C(F)(F)F)CC1,35.5%,41%,6.02% (active),-14.3% (active),0.711% (active),4.92% (active),-19.1% (active),0.221% (active)
CN1CCN(c2ccc(NC(=O)c3cncnc3Nc3ccc4c(ccn4Cc4cccc(F)c4)c3)cc2)CC1,48.8%,85.6%,-79.7% (active),5.18% (active),12.8%,13.1%,61.6%,46.7%
COCCCOc1cc(C[C@@H](C[C@H](N)[C@@H](O)C[C@H](C(=O)NCC(C)(C)C(N)=O)C(C)C)C(C)C)ccc1OC,107%,110%,98.9%,105%,95.1%,101%,102%,109%
